Screening results (PubChem)
The list is not random: actives were taken first. Their share in the collection is about 4.8%.
hcDAF-12 act: H. contortus DAF-12 nuclear receptor activators, primary screen, cell-based, luminescence, HEK293, lit1-tk-luc reporter; HEK293 hcDAF-12 lit1-tk-luc reporter; 0% DMSO, 100% Δ7-dafachronic acid; activation, % at 6.8 µM; hit rate 1.4% among 370,000; AID 652067, 2013;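 active = activation above the mean of all tested compounds plus 3 SD, cut at about 5.5% in these data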;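 also: 100% = response to 3 µM Δ7-dafachronic acid high control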
SMARCA2 activ: SMARCA2 (BRM) function activators, primary screen, cell-based, luminescence, high throughput; AID 652017, 2013; activation, % at 9.1 µM; hit rate 1% among 370,000; MG213 cells, MMTV-luciferase reporter, dexamethasone, overnight; in the data active = activation above about 7.8%;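 also: 0% = vehicle wells and 100% = reference activator wells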
DAX1 inh-1: DAX1 (NR0B1) inhibitors, primary screen, cell-based, HEK293, Gal4-DAX1, luciferase luminescence | Nuclear receptor subfamily 0 group B member 1 (Homo sapiens), P51843 | HEK293 Gal4-DAX1 luciferase reporter | inhibition, % at 6.75 µM | hit rate 0.99% among 340,000;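 active = inhibition above the mean over all tested compounds plus 3 SD, cut at about 4.2% in these data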;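 also: 0% = DAX1-transfected cells with DMSO and 100% = empty-vector control cells with DMSO; inhibition shows as a rise in luminescence from relieved DAX1 repression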
Target sequence (P51843 207-470 limits assumed): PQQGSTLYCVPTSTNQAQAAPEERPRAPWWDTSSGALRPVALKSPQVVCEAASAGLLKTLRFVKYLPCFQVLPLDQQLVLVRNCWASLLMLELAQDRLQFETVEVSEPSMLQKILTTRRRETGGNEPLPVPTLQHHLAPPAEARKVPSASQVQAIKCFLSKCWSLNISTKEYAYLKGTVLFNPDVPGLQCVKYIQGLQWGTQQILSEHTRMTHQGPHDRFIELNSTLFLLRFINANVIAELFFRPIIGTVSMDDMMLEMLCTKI
hgDAF12 agonist: H. glycines DAF-12 receptor agonists, primary screen, cell-based, luminescence, HEK293, GAL4 fusion, UAS-luciferase; Nuclear hormone receptor DAF-12 (Heterodera glycines), GAL4 fusion; activation, % at 6.8 µM; HEK293 GAL4-hgDAF12 UAS-luciferase reporter, agonist luminescence; normalized to butyrate control; hit rate 1.8% among 370,000;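 active = activation above a cutoff set at the mean of all screened compounds plus 3 SD, cut at about 10% in these data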;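 also: 0% = DMSO wells and 100% = sodium butyrate wells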
DAX1 inh-2: DAX1 (NR0B1) inhibitors on StAR promoter, primary screen, cell-based, luminescence, SF-1 (NR5A1), full-length DAX-1; HEK293T StAR-luciferase reporter, SF-1/DAX-1 repression relief; inhibition, % at 6.8 µM; hit rate 1.1% among 370,000;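 active = inhibition above the mean over all tested compounds plus 3 SD, cut at about 3.6% in these data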;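 also: 0% = DAX-1 cells with DMSO and 100% = cells lacking DAX-1 with DMSO; higher inhibition means more luminescence from relief of DAX-1 repression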
ssDAF12 agonist: S. stercoralis DAF-12 nuclear receptor activators, primary screen, cell-based, luminescence, HEK293, GRIP1 co-expression, lit1-tk-luc | Nuclear hormone receptor DAF-12 (Strongyloides stercoralis) | HEK293 ssDAF-12/GRIP1 lit1-tk-luc reporter; % of 3 µM dafachronic acid response | activation, % at 6.8 µM | hit rate 1% among 370,000 | AID 652126, 2013;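 active = activation above the mean over all tested compounds plus 3 SD, cut at about 0.9% in these data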;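 also: 0% = DMSO-only wells and 100% = 3 µM delta7-dafachronic acid wells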
SMARCA2 conf: SMARCA2 (BRM) function activators, confirmation, cell-based, luminescence, triplicate; shares compounds with SMARCA2 activ; MG213 cells, MMTV-luciferase with dexamethasone, overnight; MG213 cells expressing E1A, Rb sequestered; DMSO wells 0%, reference activator 100%; activation, % at 9.1 µM; hit rate 30% among 3,500;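 active = activation above its plate's cutoff, the mean activation of tested wells plus 3 SD, cut at about 7.9% in these data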
GAL4-VP16 Luc: GAL4-VP16 luciferase reporter activation, counter-screen for SMARCA2 (BRM) activator project, cell-based, pG5luc, luminescence, high throughput. shares compounds with SMARCA2 activ. HEK293 GAL4-VP16 pG5luc reporter; scaled: DMSO wells 0%, SAHA wells 100%. activation, % at 9.1 µM. hit rate 41% among 3,500. AID 686939, 2013;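 active = activation above the solvent-only control well mean plus 3 SD, averaged across control plates, cut at about 5.2% in these data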
LXR ag: LXR agonists, Gal4 luciferase reporter, confirmation, counter-screen for hcDAF-12 agonist project, cell-based, luminescence, HEK293, H. contortus campaign. shares compounds with hcDAF-12 act. AID 743027, 2013. activation, % at 6.8 µM. HEK293 Gal4-LXR tk-luc reporter, 24 h; normalized: DMSO 0%, positive control 100%. 3,400 tested, under 10 active;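 active = mean percent activation of the reporter above a cutoff set as the average over tested compounds plus their standard deviation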
hcDAF12 ag: H. contortus DAF-12 receptor agonists, confirmation, cell-based, luminescence, HEK293, lit1-tk-luc, triplicate; shares compounds with hcDAF-12 act; HEK293 hcDAF-12 lit1-tk-luc reporter; % of Δ7-dafachronic acid response; activation, % at 6.8 µM; hit rate 61% among 3,400;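 active = mean activation across triplicate tests above the threshold derived from the earlier primary screen, cut at about 5.5% in these data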;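 also: 0% = DMSO only wells and 100% = 3 µM Δ7-dafachronic acid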
hgDAF12 ag: H. glycines DAF-12 receptor agonists, confirmation, cell-based, luminescence, HEK293, GAL4-LBD fusion; shares compounds with hgDAF12 agonist; HEK293 GAL4-hgDAF12 luciferase reporter, agonist mode; percent of butyrate response; activation, % at 6.8 µM; hit rate 80% among 3,300; AID 743050, 2013;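 active = mean activation over triplicate wells above the hit cutoff derived from the earlier primary screen, cut at about 11% in these data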;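 also: 0% = DMSO low control and 100% = 2 mM sodium butyrate high control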
LXRb DAF12 ctr: LXR agonists, Gal4 luciferase reporter, confirmation, counter-screen for hgDAF-12 agonist project, cell-based, luminescence, HEK293, H. glycines campaign; 24 h; 3,300 tested, under 10 active; activation, % at 6.8 µM; shares compounds with hgDAF12 agonist;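 active = mean activation of the triplicate above a set limit carried over from the primary screen, none filed active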
Active calls of the source: *; nt = not tested or not shown.

SMILES	hcDAF-12 act	SMARCA2 activ	DAX1 inh-1	hgDAF12 agonist	DAX1 inh-2	ssDAF12 agonist	SMARCA2 conf	GAL4-VP16 Luc	others
CN(C)C(=S)SSC(=S)N(C)C	-2	15*	0	-5	-1	-2	-15	16*
Cc1ccc(O)c(CN2CCC3CCC(C3)C2)c1 (stereo not drawn)	2	3	1	7	-1	0	nt	nt
O=c1[nH]sc2cc(F)ccc12	0	13*	-1	-1	-1	-2	11*	0
CC(C)Sc1nnc([C@@H](N)Cc2c[nH]c3ccccc23)o1	5	-2	1	2	0	-1	nt	nt
COc1ccc(N2C(=O)CC(N3CC=C(c4ccccc4)CC3)C2=O)cc1 (stereo not drawn)	-2	11*	1	4	1	-2	-1	1
Cc1ccc(-n2c(O)c(C=Nc3ccccc3N)c(=O)[nH]c2=O)cc1C	7.8*	4	1	10	4.4*	1	nt	nt	LXR ag=0;hcDAF12 ag=3
COC(=O)C1=C(c2ccc(OCc3ccccc3)cc2)C[C@@H]2CC[C@H]1N2C(=O)NCc1cccc(C(F)(F)F)c1	-2	-1	0	2	-1	-2	nt	nt
O=C(CCn1nc(-c2ccc(Cl)cc2)ccc1=O)N1CCC2(CC1)OCCO2	-1	4	1	1	0	-2	nt	nt
CC(C)(C)C(=O)OCC12CCC(O1)C1(C)C(=O)OCC21 (stereo not drawn)	0	-1	0	-2	0	-1	nt	nt
O=C1c2ccccc2-c2cccc3cccc1c23	3	8.6*	0	8	3	0	9.5*	2
CCC(N)Cc1c[nH]c2ccccc12 (stereo not drawn)	7.2*	-3	0	-1	0	0	nt	nt	LXR ag=0;hcDAF12 ag=5
CCCCn1nnnc1C(CC)N1CCC2(CC1)C(=O)NCN2c1ccccc1 (stereo not drawn)	-1	-4	nt	1	0	-1	nt	nt
CCc1ccc(-n2c(O)c(C(C)=O)c(=O)[nH]c2=O)cc1 (tested in a mixture with another compound)	-1	0	0	0	0	-1	nt	nt
O=C(NC1CN2CCC1CC2)c1cc(-c2ccc(Cl)cc2)nc2ccccc12 (stereo not drawn)	4	11*	nt	2	4	-1	2	2
CN1CCCN(C(=O)COc2ccc(F)cc2F)CC1	1	2	0	1	-1	-1	nt	nt
Cc1cc(C(=O)OC(C)C(=O)Nc2ccccc2)c(C)n1C1CC1 (stereo not drawn)	-1	-4	-1	2	-2	-2	nt	nt
CCCCNC(=O)Nc1ccc(C(O)(C(=O)OCC)C(F)(F)F)cc1 (stereo not drawn)	0	-1	0	1	0	-1	nt	nt
Cc1cc(C(=O)CS(=O)(=O)c2ccccc2)cc(C)c1OC(=O)N(C)C	4	13*	3	14*	4.0*	0	7	8.8*	hgDAF12 ag=9;LXRb DAF12 ctr=1
O=C(Nc1cccc(Cl)c1)c1c(O)c2c(n(Cc3ccco3)c1=O)CCCC2	1	1	nt	-1	0	-1	nt	nt
COc1cccc(-n2c(CN3CCOCC3)nc3ccc([N+](=O)[O-])cc3c2=O)c1	3	11*	-2	-3	-1	-1	5	1
CC(=O)Nc1ccc(S(=O)(=O)N2Cc3cnnn3-c3ccccc3C2C#N)cc1 (stereo not drawn)	0	9.7*	-1	2	3.7*	-1	-1	1
COc1ccc2c(c1)/C(=C/c1cnc[nH]1)C(=O)N2	4	17*	-3	0	-3	1.1*	11*	2
CCn1c(O)c(/C=N/NC(=O)c2ccccc2)c(=O)n(CC)c1=S	2	8.1*	nt	4	0	0	5	2
COP(=O)(C#Cc1ccccc1)C(O)c1ccc(Br)cc1 (stereo not drawn)	-1	-3	1	0	0	-1	nt	nt
Cc1nn(Cc2ccccc2Cl)c(Cl)c1C(=O)OCC(=O)NC(=O)NC1CCCCC1	-1	-2	0	1	0	-1	nt	nt
Nc1ccccc1C(=O)OCC(=O)N1CCc2ccccc21	1	8.7*	0	5	2	0	7	7.5*
COc1cc2c3cc1Oc1cc(ccc1O)C[C@@H]1c4c(cc(OC)c(O)c4Oc4ccc(cc4)C[C@H]3N(C)CC2)CCN1C	2	10*	1	-3	4.5*	0	16*	1
O=c1c2ccccc2nc(/C=C/c2ccc([N+](=O)[O-])o2)n1-c1ccc(O)cc1	-2	9.5*	nt	-8	-1	-1	-14	1
